Abs 340nm: absorbance at 340 nm; compound absorbance at 340 nm, fold over control; fold change at 10 µM; 65,000 tested, under 10 active;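 active means at 10 µM dose, initial 340 nm absorbance at least 2 fold that of control wells; inactive means change under 2 fold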;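 further: initial absorbance extrapolated from kinetic A340 decline of NADH oxidation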
Spn PMK inh: inhibitors of Streptococcus pneumoniae phosphomevalonate kinase | purified PMK, PK/LDH-coupled NADH absorbance 340 nm | inhibition, % at 10 µM | 65,000 tested, 0.49% active;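 active means top-ranked compounds by inhibition in the single 10 µM screen, taking a fixed number of the strongest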;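 further: 0% = full reaction with DMSO carrier and 100% = background rate without enzyme reaction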
MK inhibit: blocks S. pneumoniae mevalonate kinase | 65,000 tested, 0.48% active | purified MK, PK/LDH-coupled NADH absorbance 340 nm | inhibition, % at 10 µM | AID 555;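 active means ranked among the strongest by inhibition in the single 10 µM screen, a fixed top-ranked set picked for dose follow-up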
NADH coupling: inhibition of NAD/NADH coupling enzymes, library profiling; coupled PK/LDH NADH assays, four targets; IC50, µM (highest dose often 10 µM), inactives show at the highest dose inhibition; 65,000 tested, 0.02% active; AID 774;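 active means single-dose screening hits from any of four coupled enzyme assays that gave an IC50 when retested across doses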;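 further: the DPM-DC format reads NADH fluorescence rather than 340 nm absorbance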
Spn DPM-DC inh: inhibitors of Streptococcus pneumoniae diphosphomevalonate decarboxylase | purified DPM-DC, PK/LDH coupled NADH fluorescence | calls only at 10 µM | 65,000 tested, 0.49% active | AID 556;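 active means the 320 compounds with the highest percent inhibition in the single-dose primary screen, excluding strongly autofluorescent ones, cut at about 32% in these data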;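 further: kinetic rate of NADH fluorescence loss reporting ADP formed by the decarboxylase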
Autofluor 339: intrinsic fluorescence of library compounds, ex339/em460 – biochemical, MLSMR library, data from DPM-DC assay, artefact control, profiling panel; compound autofluorescence, ex339/em460 nm, NADH buffer; active compounds read high; 1 = no-compound wells, NADH background; fluorescence fold increase at 10 µM; 65,000 tested, 5.5% active; AID 709;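 active means at 10 µM, mean starting fluorescence two-fold or more over control wells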;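 further: signal is the first read of a kinetic run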
The depositor's hits bear a star; i = inactive; x = not tested or not shown; + = active, no number. In the library only some 6.3% were active in any assay of this set; here they are far more common.

SMILES	Abs 340nm	Spn PMK inh	MK inhibit	NADH coupling	Spn DPM-DC inh	Autofluor 339
CCCc1cc(=O)n2[nH]c(C)cc2n1	1	12	0	7%	i	1.2
O=C(Cn1nnc(-c2ccncc2)n1)N(C1CCCCC1)C1CCCCC1	1	13	0	5%	i	1.1
CC1(C)CC(=O)C2=C(C1)NC(Nc1nc3ccccc3o1)=NC21CCCCC1	1.1	1	3	4%	i	2.4*
C=CCNc1oc(-c2ccc(OCC)cc2)nc1C#N	1.1	0	3	2%	x	2.3*
OCCN(Cc1ccccc1)Cc1cccc(F)c1	1.1	0	45*	15%	i	1.2
CN(C)c1ccc(-c2nn3c(C4CCCCC4)nnc3s2)cc1	1.1	4	4	11%	i	2.5*
COCc1cc(C)c(C#N)c(=S)[nH]1	1	21	58*	26%	i	1.1
Cc1cccc(-n2c(N)cc(=O)[nH]c2=S)c1	1.1	16	5	7%	i	1.2
Cc1ccccc1-n1c(SCc2cc(=O)n3ccccc3n2)nc2[nH]ncc2c1=O	1.1	9	3	4%	i	2.2*
CCN(CC)S(=O)(=O)c1ccc(NC2c3ncccc3C(=O)N2Cc2ccccc2)cc1 (stereo not drawn)	1.1	12	50*	21%	i	1.1
Cc1ccccc1OCCCN1CCCC1	1.1	0	43*	14%	i	1.1
Oc1ccc(C(=S)N2CCCCC2)cc1Cl	1.1	1	0	0%	i	1
Cc1ccc(C(=O)NCCN(C)C)c(C)c1	1	0	5	2%	i	1.1
COc1cc(C(=O)N2CCC(NC(=O)C(Cc3ccccc3C)NC(C)=O)CC2)cc(OC)c1OC (stereo not drawn)	1	12	6	6%	i	1.1
COCc1cc(C)c2c(N)c(C#N)sc2n1	1	21	0	4%	x	2.4*
NC(=O)c1cc2ccc(O)cc2oc1=NCc1ccccc1	1	19	0	10%	x	4.6*
Nc1nc(NC(=O)c2ccco2)nn1-c1ccccc1	1	0	6	2%	i	1.1
COc1ccc(CCn2c(=N)c(C(=O)N3CCN(C)CC3)cc3c(=O)n4ccccc4nc32)cc1	1.1	11	15	9%	i	1.6
CC(=O)Nc1ccn(-c2ccccc2)n1	1	1	11	2%	i	1.1
Cc1ccc(-n2cc(C(C)(C)C)[nH]c2=S)cc1	0.99	5	9	5%	i	1.1
Cc1ccc2oc(=O)c3cnn(CC(=O)N4CCCc5ccccc54)c3c2c1	0.97	3	5	5%	i	1
CC(=O)Nc1ccc(C2Nc3ccccc3C(=O)N2C2CCCCC2)cc1 (stereo not drawn)	1	10	3	7%	x	2.2*
OCCN(Cc1ccccc1)CC1CCCCC1	1.1	0	43*	14%	i	1.1
COc1ccc(NS(=O)(=O)c2cccc(-c3nnc4n3CCCCC4)c2)cc1	1	0	4	1%	i	1.1
Cn1nnc2c(NCc3ccco3)nccc21	1	0	1	1%	x	2.1*
SMILES	Abs 340nm	Spn PMK inh	MK inhibit	NADH coupling	Spn DPM-DC inh	Autofluor 339
O=C(NCc1ccco1)C1CCN(c2ccc(N3CCOCC3)nn2)CC1	0.99	5	12	2%	x	2.5*
CCOC(=O)c1nc(N2CCN(C(=O)OCC)CC2)c2c3c(sc2n1)CCCC3	1.1	12	0	6%	x	3.7*
CC(C)Nc1oc(-c2cccc3ccccc23)nc1C#N	1.1	2	3	3%	x	3.8*
O=C(O)CCNc1cc2ccccc2cc1C(=O)O	1.1	0	8	9%	i	1.1
CC(C)(C)NC(=O)COC(=O)Cc1ccc(Cl)cc1	1.1	0	4	1%	i	1
Cc1ccc2cc3cc(C(=O)NCCCN4CCCCCC4)oc3nc2c1	1.1	0	0	0%	x	5.1*
O=C(Nc1ccc(N2CCCCC2)cc1)c1cccnc1	1.1	8	2	17%	+	1.1
CSc1nc(C2CC2)cc(-c2cccs2)c1C#N	1	1	7	3%	i	1.2
